These results are taken from PubChem BioAssay (EPA / NIEHS).

A short description of test [1]: BSK_3C_VCAM1: BioMAP Diversity Plus: 3C Assay for Vascular cell adhesion molecule 1 (VCAM1) Biomarker Activity (AID 2282999; active = hit-call score of the fitted dose curve at least 0.9, where 1 is the maximum; inactive = score below 0.9). The note with it: BioMAP 3C HUVEC, VCAM1 ELISA, cytokine-stimulated; actives raise or lower the signal. The procedure, abridged: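 Vascular primary endothelium (human umbilical vein) was exposed to chemicals and assayed 24 h later. VCAM-1 levels came from ELISA, with DMSO serving as baseline for bidirectional fitting.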

A short description of test [2]: BSK_4H_Eotaxin3: BioMAP Diversity Plus: 4H Assay for Eotaxin 3 Biomarker Activity (AID 2283000; active = hit-call score of the fitted dose curve at least 0.9, where 1 is the maximum; inactive = score below 0.9;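 as to outcome: CCL26 protein level quantified by ELISA in parallel with SRB cytotoxicity check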). The note with it: primary human endothelial cells (HUVEC); actives raise or lower the signal. In outline:
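ELISA quantitation of CCL26 (Eotaxin-3) protein from chemically dosed human vascular endothelial cells at 24 h; increases and decreases both scored relative to DMSO-treated baseline.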

Test [3] deals with human Peroxisome Proliferator-activated Receptor alpha (PPARa), PPARA (gene 5465) (UniProt Q07869). Kind of test: ATG_PPARa_TRANS: Attagene TRANS-FACTORIAL HepG2 Assay for human Peroxisome Proliferator-activated Receptor alpha (PPARa) (AID 2283001). In outline:
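Cells (HepG2) are transfected with multiple reporter transcription units, exposed to chemical for 24 h, then total RNA is reverse-transcribed and amplified. Labelled products are quantified by capillary electrophoresis; induction is referenced to DMSO.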

The target in test [4] is human Peroxisome Proliferator-activated Receptor delta (PPARd), PPARD (gene 5467) (UniProt Q03181). Kind of test: ATG_PPARd_TRANS: Attagene TRANS-FACTORIAL HepG2 Assay for human Peroxisome Proliferator-activated Receptor delta (PPARd) (AID 2283002). In outline:
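HepG2 cells transiently transfected with multiplexed GAL4-UAS reporter units and exogenous chimeric NR-Gal4 proteins; 24 h compound exposure. Reporter mRNA measured by RT-PCR, 6-FAM labelling, HpaI digestion and capillary electrophoresis; gain of signal versus DMSO.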

Read-out in test [5]: Intercellular Adhesion Molecule 1 (ICAM1), ICAM1 (gene 3383)
The test is described as follows: BSK_3C_ICAM1: BioMAP Diversity Plus: 3C Assay for Intercellular Adhesion Molecule 1 (ICAM1) Biomarker Activity (AID 2283003; active = hit-call score of the fitted dose curve at least 0.9, where 1 is the maximum; inactive = score below 0.9). The note with it: primary human endothelial cells (HUVEC); actives raise or lower the signal. In outline: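 Chemicals are dosed onto primary human umbilical vein endothelium (3C system). After 24 h, ICAM-1 is measured by ELISA, and responses are fitted bidirectionally relative to DMSO.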

A short description of test [6]: BSK_3C_Proliferation: Cell Proliferation Assessment in the BioMAP Diversity Plus: 3C Assay (AID 2283006; active = hit-call score of the fitted dose curve at least 0.9, where 1 is the maximum; inactive = score below 0.9;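 as to AC50: potency may reflect either rise or fall in cell number versus DMSO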). The note with it: primary human endothelial cells (HUVEC). The procedure, abridged:
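Cells (human umbilical vein endothelial, sub-confluent) receive test chemical; after 48 h they are fixed in 10% trichloroacetic acid, stained with 0.1% SRB and read at 560 nm. Activity is referenced to DMSO, fitting increases and decreases.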

The target of test [7] is Peroxisome proliferator-activated receptor gamma (Homo sapiens) (UniProt P37231). The test is described as follows: ATG_PPARg_TRANS: Attagene TRANS-FACTORIAL HepG2 Assay for human Peroxisome Proliferator-activated Receptor-gamma (PPARg) (AID 2283007). The procedure, abridged: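 HepG2 cells are transiently transfected with GAL4-UAS reporter units driven by chimeric NR-Gal4 fusions and dosed for 24 h. Reporter mRNA is quantified by RT-PCR, 6-FAM labelling, HpaI digestion and capillary electrophoresis. Induction is scored against DMSO.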
Chain of Peroxisome proliferator-activated receptor gamma (Homo sapiens) (P37231 whole entry, looked up, the tested form may be a part): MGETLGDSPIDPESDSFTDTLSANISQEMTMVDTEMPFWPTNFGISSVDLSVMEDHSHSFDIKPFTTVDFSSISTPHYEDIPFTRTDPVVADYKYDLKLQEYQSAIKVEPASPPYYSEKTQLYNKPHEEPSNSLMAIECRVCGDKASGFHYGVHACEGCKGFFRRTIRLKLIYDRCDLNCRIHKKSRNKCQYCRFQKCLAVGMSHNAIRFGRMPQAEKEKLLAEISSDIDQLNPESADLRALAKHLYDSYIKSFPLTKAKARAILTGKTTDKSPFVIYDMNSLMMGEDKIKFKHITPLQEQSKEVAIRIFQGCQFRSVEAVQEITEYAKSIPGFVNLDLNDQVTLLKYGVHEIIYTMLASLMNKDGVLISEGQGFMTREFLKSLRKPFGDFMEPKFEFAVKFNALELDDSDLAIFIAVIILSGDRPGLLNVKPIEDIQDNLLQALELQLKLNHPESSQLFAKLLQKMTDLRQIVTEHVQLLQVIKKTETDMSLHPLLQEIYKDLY

For test [8], the target named is Nuclear receptor subfamily 1 group I member 2 (Homo sapiens) (UniProt O75469). Kind of test: ATG_PXR_TRANS: Attagene TRANS-FACTORIAL HepG2 Assay for human Pregnane X Receptor (PXR) (AID 2283008). In outline:
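HepG2 transfected (FuGene 6) with GAL4-UAS reporter units + PXR-Gal4 chimera; dosed 24 h. Total RNA → oligo(dT) RT → PCR → 6-FAM primer extension → HpaI cut → CE. Gain-of-signal vs DMSO.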

For test [9], the target named is human Retinoic Acid Receptor beta (RARb), RARB (gene 5915) (UniProt P10826). Kind of test: ATG_RARb_TRANS: Attagene TRANS-FACTORIAL HepG2 Assay for human Retinoic Acid Receptor beta (AID 2283004). The procedure, abridged: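 Fluorescent capillary-electrophoresis detection of GAL4-UAS reporter mRNA defines the endpoint, with induction over DMSO-treated wells scored as activity. Transiently transfected human hepatoma HepG2 cells expressing exogenous NR–Gal4 proteins are exposed to test chemicals for 24 h.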
Chain of human Retinoic Acid Receptor beta (RARb), RARB (gene 5915) (P10826 whole entry, looked up, the tested form may be a part): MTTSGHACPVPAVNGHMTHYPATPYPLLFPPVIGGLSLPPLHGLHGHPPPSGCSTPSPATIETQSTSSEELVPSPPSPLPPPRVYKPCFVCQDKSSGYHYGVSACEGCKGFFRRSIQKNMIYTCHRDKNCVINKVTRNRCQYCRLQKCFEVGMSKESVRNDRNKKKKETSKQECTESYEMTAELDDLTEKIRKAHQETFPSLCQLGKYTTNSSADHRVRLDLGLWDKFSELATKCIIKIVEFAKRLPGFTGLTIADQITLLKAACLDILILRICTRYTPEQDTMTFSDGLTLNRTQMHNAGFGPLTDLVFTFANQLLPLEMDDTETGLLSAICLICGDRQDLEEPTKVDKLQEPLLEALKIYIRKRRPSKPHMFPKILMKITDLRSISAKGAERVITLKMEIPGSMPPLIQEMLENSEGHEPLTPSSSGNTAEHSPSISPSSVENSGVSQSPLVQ

The target in test [10] is Retinoic acid receptor alpha (Homo sapiens) (UniProt P10276). Kind of test: ATG_RARa_TRANS: Attagene TRANS-FACTORIAL HepG2 Assay for human Retinoic Acid Receptor alpha (RARa) (AID 2283005). In outline:
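HepG2 cells transiently transfected with multiple reporter units expressing chimeric RARα-GAL4 fusion, with GAL4-UAS-driven reporters. After 24 h compound exposure, reporter mRNA induction quantified by RT-PCR and capillary electrophoresis with fluorescent labeling; gain-of-signal fitted relative to DMSO control.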

Values joined by “and” are separate entries in the source; they are usually repeats but may differ in a detail not shown here. Equal entries are not always repeated. Records with an inconclusive call do not appear. More than one record can exist for a structure, and the calls need not agree. Active and inactive are the calls of the source. The calls were made as follows, unless noted: active = hit-call score of the fitted dose curve at least 0.9, where 1 is the maximum; inconclusive = response in the unintended direction; inactive = score below 0.9.

Chain of human Peroxisome Proliferator-activated Receptor delta (PPARd), PPARD (gene 5467) (Q03181 whole entry, looked up, the tested form may be a part): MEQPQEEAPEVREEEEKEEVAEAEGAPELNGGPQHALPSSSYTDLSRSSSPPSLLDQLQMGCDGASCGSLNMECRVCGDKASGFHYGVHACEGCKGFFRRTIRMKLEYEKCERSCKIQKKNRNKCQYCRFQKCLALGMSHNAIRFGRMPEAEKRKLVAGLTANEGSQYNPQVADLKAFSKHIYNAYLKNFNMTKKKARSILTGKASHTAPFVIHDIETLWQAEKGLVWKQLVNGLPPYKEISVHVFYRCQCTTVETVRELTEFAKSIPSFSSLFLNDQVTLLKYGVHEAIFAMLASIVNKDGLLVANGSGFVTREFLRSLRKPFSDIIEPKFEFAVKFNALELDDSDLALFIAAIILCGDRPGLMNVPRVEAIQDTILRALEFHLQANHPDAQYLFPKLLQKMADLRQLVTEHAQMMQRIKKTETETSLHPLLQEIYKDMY
Chain of Nuclear receptor subfamily 1 group I member 2 (Homo sapiens) (O75469 whole entry, looked up, the tested form may be a part): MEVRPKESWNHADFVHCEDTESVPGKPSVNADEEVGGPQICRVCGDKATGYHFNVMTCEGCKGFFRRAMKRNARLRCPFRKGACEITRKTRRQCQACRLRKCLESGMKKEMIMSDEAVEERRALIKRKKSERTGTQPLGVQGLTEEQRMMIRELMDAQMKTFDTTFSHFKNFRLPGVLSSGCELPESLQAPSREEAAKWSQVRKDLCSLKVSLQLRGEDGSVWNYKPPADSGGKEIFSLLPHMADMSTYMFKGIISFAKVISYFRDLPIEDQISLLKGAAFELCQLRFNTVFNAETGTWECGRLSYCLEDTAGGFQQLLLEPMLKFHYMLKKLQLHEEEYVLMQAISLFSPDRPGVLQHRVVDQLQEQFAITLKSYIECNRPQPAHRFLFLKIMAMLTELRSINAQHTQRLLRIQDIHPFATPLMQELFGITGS
Chain of human Peroxisome Proliferator-activated Receptor alpha (PPARa), PPARA (gene 5465) (Q07869 whole entry, looked up): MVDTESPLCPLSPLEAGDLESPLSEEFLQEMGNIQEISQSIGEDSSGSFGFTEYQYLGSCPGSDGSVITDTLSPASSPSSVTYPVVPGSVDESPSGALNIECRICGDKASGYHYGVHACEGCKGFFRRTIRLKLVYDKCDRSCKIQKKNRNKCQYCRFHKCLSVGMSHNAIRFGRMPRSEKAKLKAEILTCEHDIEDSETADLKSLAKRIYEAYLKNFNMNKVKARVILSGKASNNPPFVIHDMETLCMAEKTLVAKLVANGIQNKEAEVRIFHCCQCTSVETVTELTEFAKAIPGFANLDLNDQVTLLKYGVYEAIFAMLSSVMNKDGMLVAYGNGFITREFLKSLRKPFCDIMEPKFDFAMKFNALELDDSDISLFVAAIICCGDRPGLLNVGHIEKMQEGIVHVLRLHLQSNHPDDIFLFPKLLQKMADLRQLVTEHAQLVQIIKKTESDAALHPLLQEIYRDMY
Chain of Retinoic acid receptor alpha (Homo sapiens) (P10276 whole entry, looked up, the tested form may be a part): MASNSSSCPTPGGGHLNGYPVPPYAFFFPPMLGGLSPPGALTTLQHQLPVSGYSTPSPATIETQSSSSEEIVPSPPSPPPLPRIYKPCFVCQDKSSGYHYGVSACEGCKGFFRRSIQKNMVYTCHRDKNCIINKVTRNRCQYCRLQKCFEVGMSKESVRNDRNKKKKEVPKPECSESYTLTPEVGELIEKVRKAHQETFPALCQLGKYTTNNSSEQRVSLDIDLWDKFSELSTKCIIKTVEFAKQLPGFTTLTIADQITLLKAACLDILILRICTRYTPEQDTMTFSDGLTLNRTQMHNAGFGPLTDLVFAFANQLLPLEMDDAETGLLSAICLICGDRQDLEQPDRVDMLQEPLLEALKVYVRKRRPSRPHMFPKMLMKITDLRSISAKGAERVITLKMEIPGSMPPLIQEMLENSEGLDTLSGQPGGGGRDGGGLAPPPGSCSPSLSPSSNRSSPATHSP

As for `Oc1ccccc1-c1ccccc1`, the outcome in [1], in [2], in test [3], in test [4], in test [5] and in test [6] was inactive. Also, the outcome in test [7] and in test [8] was inactive. The AC50 (as a rule, the concentration giving half of the maximal activity seen) in [7] is 28.3 µM (active); in test [8], 4.15 µM (active).
In the case of `CN(C)C(=S)SSC(=S)N(C)C`, the AC50 in test [1] is 16.9 µM (active); in test [2] it was 33.1 µM (active); in [5] it was 32.1 µM (active); in test [6] it was 7 µM (active). The molecule was classed as inactive in test [3], in test [4], in test [9] and in test [8].
For `CC(Oc1ccc(Cl)cc1Cl)C(=O)O` (stereo not drawn), the outcome in [1], in [2], in [3], in test [5], in test [9] and in test [10] was inactive. In addition, the outcome in test [6] and in test [8] was inactive. The AC50 in test [7] was 39.1 µM (active).
For `CS/C(C)=N/OC(=O)N(C)SN(C)C(=O)O/N=C(\C)SC`, the AC50 in [1] is 24.6 µM (active); in test [2] it was 29.2 µM (active); in [5], 31.6 µM (active); in [6] it was 5.82 µM (active). Also, the molecule was called inactive in [9] and in [7].
Regarding `CCNc1nc(Cl)nc(NCC)n1`, the outcome in test [1], in test [2], in test [3], in test [5], in [9] and in test [10] was inactive. Also, the outcome in test [6], in test [7] and in [8] was inactive.
With `COC(=O)C=C(C)OP(=O)(OC)OC`, the result in [1], in test [2], in test [4], in test [5], in test [9] and in test [10] was inactive. The result in test [6], in [7] and in [8] was inactive.
As for `CC(C)(C)c1ccc(CSc2cnn(C(C)(C)C)c(=O)c2Cl)cc1`, the outcome in test [1], in test [3], in [5], in test [9], in test [10] and in [8] was inactive. The AC50 is 0.782 µM (active) in [2], 9.12 µM (active) in [6] and 10.5 µM (active) in test [7].
On to `Cc1cc(Cl)ccc1OCC(=O)O`, for which the outcome in test [1], in test [2], in [3], in test [5], in test [6] and in test [7] was inactive. Further, the outcome in [8] was inactive.
`CCOC(=O)CC(SP(=S)(OC)OC)C(=O)OCC` (stereo not drawn): the result in [1], in test [2], in [3], in [5], in [6] and in test [8] was inactive. Also, the AC50 was 14.2 µM (active) and 25.1 µM (active) in test [7]; 1.53 µM (active) in test [8].
Turning to `O=C(O)COc1nc(Cl)c(Cl)cc1Cl`, the result in test [1], in test [2], in test [4], in test [5], in [9] and in test [10] was inactive. In addition, the result in test [6] and in [8] was inactive. In addition, in test [7], the AC50 is 50 µM (active).
As to `CCCCNC(=O)n1c(NC(=O)OC)nc2ccccc21`, the outcome in test [1], in [2], in [3], in test [5], in test [10] and in test [7] was inactive. In addition, in test [8], the molecule was called inactive. For the same molecule, the AC50 in [6] is 11.2 µM (active).
`CNC(=O)ON=CC(C)(C)SC`: the result in test [1], in test [2], in test [3], in [5], in test [9] and in test [10] was inactive. In addition, the outcome in test [6], in [7] and in test [8] was inactive.
With `CCCCC(CC)COC(=O)c1ccccc1C(=O)OCC(CC)CCCC` (stereo not drawn), the outcome in test [1], in test [2], in [3], in [5] and in test [10] was inactive. Further, the values for the AC50 in [6], in [7] and in test [8] were 12.7 µM (active), 39 µM (active) and 32.9 µM (active), respectively.
As for `COC(=O)c1ccccc1C(=O)OC`, the outcome in [1], in [2], in [3], in [5], in test [9] and in test [10] was inactive. Further, the result in test [6], in [7] and in test [8] was inactive.
